Screening data (PubChem BioAssay)
Shown are actives, neighbours in structure and some others; about 2% of the full set was active somewhere.
CHRM4 PAM – positive allosteric modulators of human muscarinic M4 receptor. 0.4% of 360,000 active. AID 624126. activation, % at 3 µM. P08173. CHO-K1 hM4/Gqi5, Fluo-8 calcium fluorescence, ACh EC20; 0% = ACh EC20, 100% = maximal ACh;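 active means activation above its plate's cutoff, the mean activation of sample wells plus 3 SD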
Target sequence (P08173 whole entry, looked up): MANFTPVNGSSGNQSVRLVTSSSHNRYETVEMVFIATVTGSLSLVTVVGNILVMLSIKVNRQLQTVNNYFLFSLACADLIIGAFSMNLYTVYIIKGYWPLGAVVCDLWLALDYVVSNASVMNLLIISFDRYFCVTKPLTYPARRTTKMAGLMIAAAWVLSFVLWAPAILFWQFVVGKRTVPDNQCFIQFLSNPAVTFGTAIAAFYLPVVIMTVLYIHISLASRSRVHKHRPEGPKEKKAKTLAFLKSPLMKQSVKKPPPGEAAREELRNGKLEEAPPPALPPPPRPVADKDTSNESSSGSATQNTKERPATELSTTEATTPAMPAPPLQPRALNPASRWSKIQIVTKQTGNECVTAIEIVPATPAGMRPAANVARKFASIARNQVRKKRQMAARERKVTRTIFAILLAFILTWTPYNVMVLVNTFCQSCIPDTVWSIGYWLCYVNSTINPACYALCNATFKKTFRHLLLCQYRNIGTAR
M4 ag – CHRM4 agonism in calcium assay; P08173; CHO-K1 hM4/Gqi5, Fluo-8 calcium fluorescence; vehicle 0%, full acetylcholine response 100%; activation, % at 3 µM; 0.14% of 360,000 active;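 active means activation above the run mean over all test wells plus 3 SD, cut at about 32% in these data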;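 further: peak over basal fluorescence ratio per well then scaled between controls; 0% = DMSO wells and 100% = acetylcholine at EC100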
CHO-K1 Ca ag – counter-screen for M1 agonists: effect in parental CHO-K1 cells | Fluo-8 calcium fluorescence; scaled to maximal ATP response, vehicle zero | activation, % at 3 µM | 0.48% of 360,000 active; in the data active means activation above about 15%;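 further: untransfected CHO-K1 host cells lacking M1 receptor as counterscreen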
M1 PAM parental – nonselective activator or artifact in parental CHO-K1 calcium assay; ATP EC20, Fluo-8 calcium fluorescence; 0% at ATP EC20, 100% at ATP max; activation, % at 3 µM; 0.02% of 360,000 active;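 active means activation above the run cutoff, the mean activation of all test compounds plus 3 SD, cut at about 40% in these data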;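 further: peak over basal fluorescence ratio in a 140 s read after ATP addition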
CHRM4 antagonist – antagonists of human muscarinic M4 receptor (CHRM4); CHO-hM4 cells, ACh EC80, Fluo-8 calcium fluorescence; inhibition, % at 3 µM; P08173; 0.73% of 360,000 active;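 active means inhibition above its plate's cutoff, the mean inhibition of sample wells plus 3 SD, cut at about 27% in these data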;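 further: 0% = acetylcholine EC80 with DMSO and 100% = DMSO without agonist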
CHO-K1 Ca antag – M1 antagonist counterscreen hit in parental CHO-K1 cells; ATP-induced calcium, Fluo-8 fluorescence; inhibition, % at 3 µM; 0.6% of 360,000 active;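 active means inhibition above a per-plate cutoff, the plate's mean sample inhibition plus 3 SD, cut at about 24% in these data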;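 further: 0% = DMSO plus EC80 ATP and 100% = DMSO alone without ATP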
* hit, by the source's call; . = no result given; ! = a repeat was not active.

SMILES	CHRM4 PAM	M4 ag	CHO-K1 Ca ag	M1 PAM parental	CHRM4 antagonist	CHO-K1 Ca antag
Cc1onc(-c2ccccc2)c1C(=O)NNC(=S)NC(=O)/C=C/c1ccccc1	-1	2	21*	6	-3	-7
O=S(=O)(Nc1nc(-c2sccc2Cl)cs1)c1cc(Cl)ccc1Cl	-1	0	-1	-6	3	26*
COCCn1c(=S)[nH]c2cc(C(=O)NCc3ccc(F)cc3)ccc2c1=O	2	3	0	-1	-21	-5
NS(=O)(=O)c1ccc(CCNC(=O)C2CCN(S(=O)(=O)c3c(Cl)cccc3Cl)CC2)cc1	-8	1	0	4	-4	-10
Cc1cc(/C=N/n2cnnc2)c(C)n1-c1ccc(Cl)cc1	-1	0	0	-2	4	7
CCOC(=O)c1oc2ccc(CNCCO)c(Cl)c2c1C	2	1	0	1	-1	9
Cc1ccc(/C=C2\SC(N3CCN(C(c4ccccc4)c4ccccc4)CC3)=NC2=O)o1	-44	1	1	21	82*	-11
COc1ccc2nc(SCC(=O)Nc3ccc(S(=O)(=O)Nc4nccc(C)n4)cc3)[nH]c2c1	23	1	0	2	35*	6
O=c1oc2ccccc2c(NC(c2ccccc2)c2ccccc2)c1[N+](=O)[O-]	2	2	2	-2	0	9
CC(C)(C)c1ccc(-n2nc(C(N)=O)c(O)cc2=O)cc1	1	1	-1	5	-3	16
CCCCNc1c(-c2ccc(SC3CCCCC3)cc2)nc2ccccn12	0	6	0	-5	21	-10
CCCCN(C(=O)c1cc(S(=O)(=O)N2CCCCCC2)ccc1OC)c1ccccc1	-3	0	1	1	-1	3
Cc1c(Cl)c([N+](=O)[O-])nn1CCCC(=O)Nc1c(Cl)cccc1Cl	3	5	1	14	13	-3
COc1cccc(N2CCN(c3ncnc4c3[nH]c3ccc(F)cc34)CC2C)c1 (stereo not drawn)	-23	28	11	-4	85*	55*
COc1ccc(C(=O)/C=C/c2ccc(N(C)C)cc2)c(OC)c1	-17	114*	82*	-25	36*	45*
CC(C)(C)NC(=O)C(c1cc2ccccc2o1)n1c(=O)c(-c2ccco2)nc2ccccc21 (stereo not drawn)	2	-2	.	.	4	.
Clc1cccc2c1Sc1ccccc1CC2N1CCNCC1 (stereo not drawn)	-20	19	6	15	68*	6
COc1ccc(C)cc1NC(=O)C(OC(=O)CNC(=O)c1cccc(F)c1)c1ccccc1 (stereo not drawn)	-2	0	0	-16	-12	31*
CCOC(=O)c1ccc(NC(=O)C(=O)NCCc2ccc(OC)cc2)cc1	1	1	0	27	-3	0
O=C(/C=C/[C@H]1O[C@@H](n2ccc(=O)[nH]c2=O)[C@H](O)[C@@H]1O)NCc1cccnc1	-4	1	1	18	0	-10
CCOc1ccccc1CNS(=O)(=O)c1ccc(-c2cnc(C3CC3)o2)cc1	-11	19	13	-15	28*	14
O=C(CSC1=NS(=O)(=O)c2cc(F)ccc2N1)NCc1ccccc1	11	0	0	24	-13	-2
Cc1ccc(OCC(=O)OCC(=O)Nc2sccc2C(N)=O)cc1C	-11	16	13	-8	23	33*
COc1ccc2c(c1)cc(C(=O)N[C@@H](CCSC)C(=O)N1CCC[C@H]1C(=O)O)n2C	5	2	0	-4	-11	4
Clc1ccc(-c2ccc(-c3nn4c(-c5ccco5)nnc4s3)o2)cc1	6	0	0	9	1	-30
SMILES	CHRM4 PAM	M4 ag	CHO-K1 Ca ag	M1 PAM parental	CHRM4 antagonist	CHO-K1 Ca antag
CC1CCCN(C(=O)CCNS(=O)(=O)c2ccc3c(c2)c(=O)n(C)c(=O)n3C)C1 (stereo not drawn)	15*	1	1	-13	-1	-12
Cc1cccc(NC(=O)C2CCCN2/C=C/C(=O)C(F)(F)F)c1C (stereo not drawn)	-5	0	5	22	-3	-3
Cc1ccc(NC(=O)Cn2cc(C(=O)C3CC3)c3ccccc32)c(C)c1	-2	-1	0	4	-10	-12
C=C1C2=C(C(=O)N1OC)[C@@H](O)[C@@](C)(O)[C@@H](CCCCC)O2	22*	0	0	17	-17	-9
Cc1cc(C)c(NS(=O)(=O)c2ccc3c(c2)NC(=O)CCS3)c(C)c1	0	4	0	-15	1	21
COc1cccc(C(=O)c2c(C)c(CCC#N)n3ccccc23)c1	2	3	25*	8	1	4
CN=C1c2cc3cc(OC)ccc3n2CCN1Cc1ccccc1	0	1	0	-5	0	0
CCOC(=O)C1(C)CCN1C(=O)c1cc(C)n(C(C)(C)C)n1 (stereo not drawn)	4	1	0	1	-6	13
CC(C)C(C(=O)Nc1ccncc1)c1ccc(Cl)cc1 (stereo not drawn)	-8	14	17*	8	-9	3
CCCCNc1c(-c2ccc(OC)c(SC(C)CC)c2)nc2ccc(C)cn12 (stereo not drawn)	-4	16	3	-17	31*!	-2
CN(C)/C=N/c1nc2nccc(-c3ccc(F)cc3)n2n1	1	0	0	12	-1	-11
Cc1ccc(NC(=S)NCCO)c(C)c1	16*	1	0	13	11	-13
C#Cc1ccccc1OCCCN1CCC(C(O)(c2ccccc2)c2ccccc2)CC1	-14	17	9	22	23	-9
O=C(C1CCN(S(=O)(=O)c2cccc([N+](=O)[O-])c2)CC1)N1CCOCC1	-3	2	0	-4	3	6
O=C(NCC(=O)N1CC=C(c2ccccc2)CC1)c1ccccc1Br	4	4	2	15	5	-13
CN1CCC(C)(C(=O)Nc2cccc3c2CCCC3)C1 (stereo not drawn)	-1	0	2	5	-20	3
CCOc1ccccc1N1CCN(C(=O)c2c(Cl)cnn2C)CC1	0	4	1	10	0	-9
Cn1nc(CC(=O)NCc2ccc(C(F)(F)F)cc2)c2ccccc2c1=O	-8	13	8	1	-3	4
C[C@@H]1ON(C)[C@H]2C[C@H]3c4cc(N5CCOCC5)ccc4CCN3C(=O)[C@@H]12	8	1	0	19	-11	-22
Cc1cc(S(=O)(=O)N2CCN(c3ccccc3F)CC2)ccc1-n1cnnn1	-4	8	18*	8	3	1
CC1CCN(CCCCOc2ccc(C(C)(C)C)cc2)CC1	-20	9	9	-5	30*	1
COc1cc(/C=C/C(=O)Nc2cccc(S(=O)(=O)N3CCOCC3)c2)ccc1OCC#N	8	8	3	-14	-14	-9
COC(=O)CSc1nnc2n(-c3ccc(OC)cc3)c(=O)c3c4c(sc3n12)CCCCC4	5	1	-1	-2	-8	24*
c1ccc(-n2nnc3ccccc32)cc1	-15	-1	0	14	81*	4
NCCCCCc1nnc(SCc2cccc(Cl)c2)o1	-30	3	0	12	85*	-1
